Laboratory results from PubChem BioAssay (EPA / NIEHS).
Calls of active or inactive are those of the source. The calls were made as follows: active = hit-call score of the fitted dose curve at least 0.9, where 1 is the maximum; inactive = score below 0.9.

Tests used:
Settings in all cases: mRNA level, 48 h; actives raise or lower the signal
[1] = read-out: ATP-citrate lyase (ACLY), ACLY (gene 47); experiment: LTEA_HepaRG_ACLY: Life Technologies and Expression Analysis (LTEA) Assay for ATP-citrate lyase (ACLY) using HepaRG (AID 2283466)
In short: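 HepaRG, 48 h exposure, 8-pt half-log dilutions (top 100 uM), 0.5% DMSO. Readout: ACLY mRNA, TaqMan qRT-PCR, housekeeping-normalized (ACTB/GAPDH/POLR2A). Bidirectional curve fit vs DMSO.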

[2] = read-out: Alkaline Phosphatase, Placental (ALPP) gene, ALPP (gene 250); experiment: LTEA_HepaRG_ALPP: Life Technologies and Expression Analysis (LTEA) Assay for Alkaline Phosphatase, Placental (ALPP) gene using HepaRG (AID 2283468)
In short: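 HepaRG cells plated 48 h, then exposed in duplicate for 48 h in serum-free induction medium to 8-point half-log series from 100 uM in 0.5% DMSO. ALPP mRNA by TaqMan qRT-PCR, normalized to ACTB/GAPDH/POLR2A; bidirectional fit versus DMSO.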

[3] = read-out: Bcl-2 (BAD) gene, BAD (gene 572); experiment: LTEA_HepaRG_BAD: Life Technologies and Expression Analysis (LTEA) Assay for Bcl-2 (BAD) gene using HepaRG (AID 2283469)
In short: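 BAD transcript change, measured by qRT-PCR against three housekeeping genes and fitted in both directions relative to 0.5% DMSO, after 48 h chemical treatment of human HepaRG liver cells at concentrations up to 100 uM.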

[4] = read-out: Bcl-2 (BAX) gene, BAX (gene 581); experiment: LTEA_HepaRG_BAX: Life Technologies and Expression Analysis (LTEA) Assay for Bcl-2 (BAX) gene using HepaRG (AID 2283470)
In short: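 Concentration-response endpoint fitted in both directions relative to 0.5% DMSO vehicle. Human HepaRG cultures receive test chemicals for 48 h at up to 100 uM; BAX mRNA is quantified by qRT-PCR against housekeeping genes.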

[5] = read-out: adenosine kinase (ADK) gene, ADK (gene 132); experiment: LTEA_HepaRG_ADK: Life Technologies and Expression Analysis (LTEA) Assay for adenosine kinase (ADK) gene using HepaRG (AID 2283471)
In short: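 ADK expression quantified by qRT-PCR, normalised to three housekeeping genes, after 48 h exposure of HepaRG cells to eight concentrations (top 100 uM, half-log steps, duplicate, 0.5% DMSO). Up- or down-regulation fitted relative to vehicle.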

[6] = read-out: Alpha-fetoprotein (AFP) gene, AFP (gene 174); experiment: LTEA_HepaRG_AFP: Life Technologies and Expression Analysis (LTEA) Assay for Alpha-fetoprotein (AFP) gene using HepaRG (AID 2283472)
In short: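 After a 48 h plating period, cells are moved to serum-free induction medium and dosed in duplicate (100 uM maximum, half-log dilutions, 0.5% DMSO) for another 48 h. Total RNA goes to TaqMan qRT-PCR; AFP signal is housekeeping-normalized.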

BCL2L11 (gene 10018) = experiment: LTEA_HepaRG_BCL2L11: Life Technologies and Expression Analysis (LTEA) Assay for Bcl-2 (BCL2L11) gene using HepaRG (AID 2283473)
In short: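 Differentiated human HepaRG cells were exposed 48 h in serum-free induction medium to eight half-log concentrations up to 100 uM in 0.5% DMSO, in duplicate. BCL2L11 mRNA was quantified by TaqMan qRT-PCR, normalized to ACTB, GAPDH and POLR2A; induction or repression fitted versus DMSO.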

[7] = read-out: Apolipoprotein A-V (APOA5) gene, APOA5 (gene 116519); experiment: LTEA_HepaRG_APOA5: Life Technologies and Expression Analysis (LTEA) Assay for Apolipoprotein A-V (APOA5) gene using HepaRG (AID 2283474)
In short: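 Differentiated HepaRG cells in serum-free induction medium, exposed 48 h in duplicate to eight half-log concentrations topping at 100 uM (0.5% DMSO). APOA5 mRNA by Fluidigm TaqMan qRT-PCR, normalized to ACTB, GAPDH and POLR2A; bidirectional fit versus DMSO.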

Caspase-3 (Homo sapiens) = Caspase-3 (Homo sapiens) (UniProt P42574); experiment: LTEA_HepaRG_CASP3: Life Technologies and Expression Analysis (LTEA) Assay for cysteine-aspartic acid protease (CASP3) using HepaRG (AID 2283477)
Caspase-3 (Homo sapiens), sequence (P42574 whole entry, looked up): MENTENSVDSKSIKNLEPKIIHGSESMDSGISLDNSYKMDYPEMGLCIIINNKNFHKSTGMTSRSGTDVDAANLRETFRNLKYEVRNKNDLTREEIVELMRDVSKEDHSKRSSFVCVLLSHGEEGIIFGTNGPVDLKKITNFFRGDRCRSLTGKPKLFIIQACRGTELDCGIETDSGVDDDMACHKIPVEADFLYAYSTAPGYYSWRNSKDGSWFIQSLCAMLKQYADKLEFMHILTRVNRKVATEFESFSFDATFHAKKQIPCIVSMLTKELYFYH
In short: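 Differentiated HepaRG cells, plated 48 h, were treated in duplicate in serum-free induction medium for 48 h with eight half-log concentrations up to 100 uM in 0.5% DMSO. CASP3 mRNA measured by qRT-PCR, normalized to ACTB, GAPDH, POLR2A.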

[8] = read-out: Cytochrome P450 (CYP24A1), CYP24A1 (gene 1591); experiment: LTEA_HepaRG_CYP24A1: Life Technologies and Expression Analysis (LTEA) Assay for Cytochrome P450 (CYP24A1) using HepaRG (AID 2283478)
In short: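 HepaRG cells plated 48 h, then exposed in duplicate in serum-free induction medium for 48 h to 8-point half-log series from 100 uM in 0.5% DMSO. CYP24A1 mRNA by Fluidigm qRT-PCR, normalized to ACTB, GAPDH, POLR2A; bidirectional fit versus DMSO.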

[9] = read-out: cysteine-aspartic acid protease (CASP8), CASP8 (gene 841); experiment: LTEA_HepaRG_CASP8: Life Technologies and Expression Analysis (LTEA) Assay for cysteine-aspartic acid protease (CASP8) using HepaRG (AID 2283480)
In short: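 HepaRG, 48 h exposure, duplicate wells; 8 conc, half-log from 100 uM, 0.5% DMSO. Serum-free induction medium. CASP8 mRNA by TaqMan qRT-PCR, norm. ACTB/GAPDH/POLR2A; gain/loss fitted vs DMSO.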

[10] = read-out: Cytochrome P450 (CYP2B6), CYP2B6 (gene 1555); experiment: LTEA_HepaRG_CYP2B6: Life Technologies and Expression Analysis (LTEA) Assay for Cytochrome P450 (CYP2B6) using HepaRG (AID 2283481)
In short: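 Differentiated human HepaRG cells in serum-free induction medium, dosed in duplicate for 48 h over 8 half-log concentrations topping at 100 uM (0.5% DMSO). CYP2B6 mRNA measured by TaqMan qRT-PCR, normalized to ACTB, GAPDH, POLR2A; bidirectional fit versus DMSO.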

[11] = read-out: Cytochrome P450 2C19 (Homo sapiens) (UniProt P33261); experiment: LTEA_HepaRG_CYP2C19: Life Technologies and Expression Analysis (LTEA) Assay for CYP2C19 using HepaRG (AID 2283482)
In short: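 Differentiated HepaRG cells in serum-free induction medium exposed 48 h in duplicate, 8 concentrations from 100 uM by half-log steps in 0.5% DMSO. CYP2C19 mRNA measured by TaqMan qRT-PCR, normalized to ACTB, GAPDH, POLR2A. Bidirectional fit versus DMSO.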

CYP2C8 (gene 1558) = experiment: LTEA_HepaRG_CYP2C8: Life Technologies and Expression Analysis (LTEA) Assay for CYP2C8 using HepaRG (AID 2283483)
In short: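 CYP2C8 mRNA induction or loss, by qRT-PCR normalized to ACTB/GAPDH/POLR2A, is read in HepaRG cells after 48 h treatment. Concentrations run from 100 uM down in half-log dilutions, with 0.5% DMSO as vehicle and baseline.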

CYP2C9 (gene 1559) = experiment: LTEA_HepaRG_CYP2C9: Life Technologies and Expression Analysis (LTEA) Assay for CYP2C9 using HepaRG (AID 2283484)
In short: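 Cells plated 48 h, switched to serum-free induction medium, then treated in duplicate for 48 h at eight concentrations (max 100 uM, 0.5% DMSO). RNA then analysed by qRT-PCR for CYP2C9; curves fitted in both directions relative to DMSO.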

CYP2E1 (gene 1571) = experiment: LTEA_HepaRG_CYP2E1: Life Technologies and Expression Analysis (LTEA) Assay for CYP2E1 using HepaRG (AID 2283485)
In short: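 Differentiated HepaRG cells were treated in duplicate for 48 h with chemicals in 0.5% DMSO, from 100 uM downward in half-log dilutions. RNA was then analysed by qRT-PCR for CYP2E1 induction or loss.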

[12] = read-out: Peroxisomal acyl-coenzyme A oxidase 1 (ACOX1) gene, ACOX1 (gene 51); experiment: LTEA_HepaRG_ACOX1: Life Technologies and Expression Analysis (LTEA) Assay for Peroxisomal acyl-coenzyme A oxidase 1 (ACOX1) gene using HepaRG (AID 2283467)
In short: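 Measured by qRT-PCR against three housekeeping genes: ACOX1 transcript change in human HepaRG cells after 48 h dosing. Concentrations ran up to 100 uM in half-log steps. Curves were fitted bidirectionally relative to 0.5% DMSO.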

[13] = read-out: Apoptosis regulator Bcl-2 (Homo sapiens) (UniProt P10415); experiment: LTEA_HepaRG_BCL2: Life Technologies and Expression Analysis (LTEA) Assay for Bcl-2 gene using HepaRG (AID 2283475)
In short: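 Expression change of BCL2 mRNA in HepaRG after 48 h dosing, quantified by TaqMan qRT-PCR against three endogenous controls. Concentration-response used eight points up to 100 uM, vehicle 0.5% DMSO.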

[14] = read-out: Bcl-2 (BID) gene, BID (gene 637); experiment: LTEA_HepaRG_BID: Life Technologies and Expression Analysis (LTEA) Assay for Bcl-2 (BID) gene using HepaRG (AID 2283476)
In short: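 Gain or loss of BID expression is fitted relative to 0.5% DMSO vehicle. Human HepaRG liver cells received a 48 h chemical exposure over an eight-point concentration range.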

Measured: AC50

Cytochrome P450 2C19 (Homo sapiens), sequence (P33261 whole entry, looked up): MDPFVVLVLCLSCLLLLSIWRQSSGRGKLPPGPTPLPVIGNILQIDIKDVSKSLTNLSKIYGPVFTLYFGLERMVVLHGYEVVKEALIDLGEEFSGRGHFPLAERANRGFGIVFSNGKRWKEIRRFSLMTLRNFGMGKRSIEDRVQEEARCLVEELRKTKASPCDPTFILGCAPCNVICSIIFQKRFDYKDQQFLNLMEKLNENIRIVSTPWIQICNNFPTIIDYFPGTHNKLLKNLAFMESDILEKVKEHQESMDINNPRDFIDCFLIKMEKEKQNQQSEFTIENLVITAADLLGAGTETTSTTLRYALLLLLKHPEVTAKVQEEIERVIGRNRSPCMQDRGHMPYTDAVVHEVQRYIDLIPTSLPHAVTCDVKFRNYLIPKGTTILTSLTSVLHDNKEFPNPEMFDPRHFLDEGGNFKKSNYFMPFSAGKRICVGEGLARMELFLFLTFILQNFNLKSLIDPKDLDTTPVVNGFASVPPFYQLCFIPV
Apoptosis regulator Bcl-2 (Homo sapiens), sequence (P10415 whole entry, looked up): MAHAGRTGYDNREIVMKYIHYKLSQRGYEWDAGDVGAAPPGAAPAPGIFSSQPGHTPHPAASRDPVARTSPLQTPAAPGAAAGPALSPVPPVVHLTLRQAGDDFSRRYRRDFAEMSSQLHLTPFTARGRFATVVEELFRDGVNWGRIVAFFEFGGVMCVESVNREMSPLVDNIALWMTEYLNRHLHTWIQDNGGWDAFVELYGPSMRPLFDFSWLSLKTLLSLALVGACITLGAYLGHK

C=CCCCCCCCCCCCC
not listed: [12] | [13] | [14]
inactive: all other assays above

CCOCCOCCO
not listed: [1] | [14]
inactive: all other assays above

CCCC(=O)O
not listed: [12] | [13] | [14]
inactive: all other assays above

CC(C)(O)c1ccc(CNC(=O)c2cccnc2Oc2ccc(F)cc2)cc1
active: [10] 432 nM | [11] 8.99 µM | CYP2E1 (gene 1571) 37.9 µM
not listed: [12]
inactive: all other assays above
